Data: PubChem BioAssay AID1220 (Sanford-Burnham Center for Chemical Genomics, 2008)
In all, about 190,000 compounds went through this assay and about 1,300 (0.68%) were called active. Many of the other results were omitted from the sample, so actives are more common in it than they were. Unmarked numbers belong to inactive results. Cut-off read from the data, not from the text of the source: active = inhibition above about 50%; inactive = the rest.

Each molecule was assayed against Mannose-6-phosphate isomerase (Homo sapiens) (UniProt P34949) (assay: MPI inhibition at elevated mannose 6-phosphate – biochemical, fluorescence intensity, high mannose 6-phosphate, primary screen (AID 1220)). Conditions: recombinant PMI enzyme, coupled fluorescence intensity; at 20 µM; hits give high values.
Sequence of Mannose-6-phosphate isomerase (Homo sapiens) (P34949 whole entry, looked up): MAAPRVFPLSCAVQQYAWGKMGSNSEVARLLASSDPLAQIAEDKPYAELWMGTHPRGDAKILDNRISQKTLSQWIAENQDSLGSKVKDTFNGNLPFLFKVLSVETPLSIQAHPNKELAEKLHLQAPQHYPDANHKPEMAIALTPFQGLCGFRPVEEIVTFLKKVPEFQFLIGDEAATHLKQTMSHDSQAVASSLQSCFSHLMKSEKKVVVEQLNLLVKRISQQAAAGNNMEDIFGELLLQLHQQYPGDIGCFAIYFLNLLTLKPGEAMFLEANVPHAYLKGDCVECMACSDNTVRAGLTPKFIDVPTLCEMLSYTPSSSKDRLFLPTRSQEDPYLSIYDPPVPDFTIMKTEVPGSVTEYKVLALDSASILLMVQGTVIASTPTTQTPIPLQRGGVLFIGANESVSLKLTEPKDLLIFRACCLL

Compound	inhibition
CCOC(=O)c1c(C)n(C)c2ccc(O)c(CN3CCC(C)CC3)c12	22.9%
Cc1cc(NC(=O)C2CC2)ncc1NC(=O)C12CC3CC(CC(C3)C1)C2	5.3%
CCc1cc[n+](-c2nc3ccccc3nc2C(=C=[N-])C#N)cc1	14.8%
Cc1ccc(C)n1-c1cc(S(=O)(=O)N2CCOCC2)ccc1N1CCCC1	17%
O=C(N/N=C/c1c[nH]c2ccccc12)c1ccn(Cc2ccc(Cl)cc2)n1	1.6%
O=C(Nc1ccc(F)cc1)Nc1cc(OCC(F)(F)F)cc(OCC(F)(F)F)c1	8.1%
Cc1c(NC(=S)NC(NC(=O)C(C)C)C(Cl)(Cl)Cl)c(=O)n(-c2ccccc2)n1C (centres undefined)	1.4%
COc1ccc(N2C(=O)C(Cl)=C(N(CCO)Cc3ccccc3)C2=O)cc1	3.2%
COc1ccc2nc(N3CCCC3)c(C#N)cc2c1	-5.8%
COc1ccc(CN2CCCC(CNC(=O)c3ccc(F)cc3)C2)c(F)c1 (centres undefined)	-6%
COc1ccc(Cn2c(N)c(C#N)c3nc4ccccc4nc32)cc1	15.1%
CC(=O)c1cccc(NC(=O)c2ccco2)c1	2.7%
Cc1ccc(NC(=S)Nc2cccc3cnccc23)c(C)c1	25.7%
CCN(C(=O)COc1cccnc1[N+](=O)[O-])C1CCS(=O)(=O)C1 (centres undefined)	43.2%
Clc1ccc(-c2ccc(/C=N/Nc3cc(N4CCOCC4)nc(N4CCOCC4)n3)o2)cc1	54.5% (active)
COc1ccc(NC(=O)CC2C(=O)N(CCc3ccccc3)C(=S)N2Cc2cccnc2)cc1 (centres undefined)	-8.8%
CCOc1cc(N2CCOCC2)c(OCC)cc1NC(=O)c1ccco1	25.1%
CC1Cc2cc(/C(O)=C3/C(=O)C(=O)N(CCCn4ccnc4)C3c3ccncc3)ccc2O1 (centres undefined)	-10.1%
C=CCSc1nnc(-c2ccc([N+](=O)[O-])cc2)o1	-2.9%
Cc1c2c(c(C)n1C)C(C(=O)NC1CCCCC1)N(Cc1ccccc1)C2=O (centres undefined)	-4.7%
O=[N+]([O-])c1ccc(COc2cccc(CNc3ccc(Br)cc3)c2)cc1	19.9%
Cc1ccc(S(=O)(=O)c2c(N)n(CCCO)c3nc4ccccc4nc23)cc1	8.6%
COc1ccc(C(=O)Nc2ccc3c(c2)OCCO3)cc1	-6.5%
COCc1cc(/C=N\NC(=O)COc2ccc(Cl)cc2)ccc1OC	-2%

Compound	inhibition
CC(Sc1cccc[n+]1[O-])C(=O)Nc1ccc(Oc2ccccc2)cc1 (centres undefined)	0%
CN(Cc1cc([N+](=O)[O-])c2cccnc2c1O)C1CCCCC1	51.8% (active)
NNC(=O)COc1ccccc1[N+](=O)[O-]	4.8%
NC(=O)NC(=O)CC1S/C(=N/N=C/c2ccccc2)NC1=O (centres undefined)	-2%
COc1ccc(CNCc2ccco2)cc1OCc1ccccc1	10.6%
CC1CCN(C(C(=O)NC2CCCCC2)c2cc3c(cc2[N+](=O)[O-])OCO3)CC1 (centres undefined)	61.1% (active)
Cn1c(=O)c2c(-c3ccc(C(C)(C)C)cc3)n(N3CCOCC3)cc2n(C)c1=O	-3.7%
CCOC(=O)Nc1ccc2c(c1)N(C(=O)OC)c1ccccc1CC2	-3.2%
CC1CN(C2=Nc3cccc4cccc2c34)CC(C)O1 (centres undefined)	59.2% (active)
CC(=O)Nc1cc(Cl)c(N=Cc2ccc(O)cc2O)cc1Cl	63.3% (active)
CN=c1scc(-c2cccs2)n1/N=C/c1ccccc1O	14.7%
CC(=O)c1ccc2c3c(cccc13)CC2	6%
O=C(NC(=S)N1CCN(Cc2ccccc2)CC1)c1cccnc1	58.4% (active)
O=C(O)C1CN(c2ncccc2[N+](=O)[O-])C1	26.1%
CC(C)C(=O)Nc1ncc2c(n1)CC(c1cccs1)CC2=O (centres undefined)	4%
CN1/C(=C\C(=O)c2ccco2)c2ccccc2CC1(C)C	-4.8%
COc1ccc(-c2cn(-c3cccc(C)c3)c(=O)[nH]2)cc1OC	-94.8%
COc1ccc(N=Cc2sc3ccccc3c2Cl)cc1	1.8%
COc1ccc(-c2nc(C#N)c(N3CCN(c4cccc(Cl)c4)CC3)o2)cc1OC	4.2%
COc1ccc2c(c1)CCC1C2=NN(/C(C)=C/C(C)=O)C1c1cccc(F)c1 (centres undefined)	44.4%
COc1ccccc1NC(=O)CN1CCN(c2ccccn2)CC1	-9%
O=C(O)CN(c1ccc2c(c1)OCCO2)S(=O)(=O)c1ccccc1	-2.6%
N=C1S/C(=C\c2ccccc2F)C(=O)N1c1ccc(F)cc1	3.1%
Cc1cc2cc(NC(=O)c3ccco3)ccc2[nH]1	10.8%

Compound	inhibition
C=CCOn1c(=O)c(-c2ccccc2)[n+]([O-])c2ccccc21	12%
Clc1cccc(Cl)c1CNc1ccc(N2CCCC2)cc1	84.4% (active)
CCc1nnc(NC(=O)c2ccc(N(C)S(=O)(=O)c3ccccc3)cc2)s1	-6.4%
CC(=Nc1ccccc1)C1=C(O)CSC1=O	-2.7%
O=C(O)c1cccc(NC2=C(Cl)C(=O)c3ccccc3C2=O)c1	39.9%
COc1ccc(OC)c(N=c2ssnc2Cl)c1	67.4% (active)
O=C(CNCc1ccccn1)Nc1cc(S(=O)(=O)N2CCCCC2)ccc1Cl	55.4% (active)
CCCN1C2CCCC1CC(NC(=O)c1ccccc1OCC)C2 (centres undefined)	0%
Cc1cc2ccccc2n1CCNC(=O)C(C)Oc1ccccc1 (centres undefined)	5.6%
N#CC1=C(N)OC2=C(CN(Cc3ccccc3)C/C2=C\c2cccnc2)C1c1cccnc1 (centres undefined)	11.3%
CC(C)c1nccn1S(=O)(=O)c1cccc([N+](=O)[O-])c1	-2.8%
N#CCCn1c2ccccc2c2nc3ccccc3nc21	-21.1%
Nc1cc(OCC(F)(F)F)cc([N+](=O)[O-])c1	-2.2%
Cn1ccnc1Sc1cc(NCCCO)c([N+](=O)[O-])c2nonc12	24.2%
O=C(C1CCN(c2nc3nonc3nc2N2CCCCC2)CC1)N1CCOCC1	14.3%
O=C1NC(CCc2ccccc2)C(=O)N1Cc1ccc(Br)cc1 (centres undefined)	10.5%
COc1ccc2nc(SCC(C)=O)c(C#N)cc2c1	-92.4%
CN1CCC/C1=C/C=C1\SC(=S)NC1=O	53.1% (active)
CCOc1cc(/C=N/NC(=O)COc2ccc(Cl)cc2)ccc1OS(=O)(=O)c1ccccc1	-94.4%
O=C(NC1=NCCS1)c1ccccc1OCc1ccc(F)cc1	1.4%
CC(=O)Cc1cc(O)c2ccccc2c1OC(=O)c1ccccc1	68.6% (active)
Cc1cc(=O)c2ccccc2s1	0.5%
O=c1c2ccccc2c2ccccc2c(=O)n1-c1ccccc1	-1.1%
COc1ccccc1-c1nc2cc3ccccc3cc2nc1-c1ccccc1OC	50.1% (active)

Compound	inhibition
COc1ccc(N/C=C\C(=O)c2ccc(C)cc2)cc1OC	18.6%
CC1(C)CC(=O)C(C2=NC(C)(C)Cc3ccccc32)=C(O)C1	-9.5%
CCC(C)(C(=O)NC1CCCC1)N(Cc1cccs1)C(=O)c1ccccn1 (centres undefined)	59.3% (active)
COC(=O)CCC/C=C1/SCC(NC(=O)c2ccccc2)/C1=N/O (centres undefined)	-7.4%
COc1ccc(C(=O)CSc2nnc(CNC(=O)c3ccc(OC)cc3)n2C)cc1	-5.4%
CC(=O)NC(c1ccc(C)cc1)c1cc([N+](=O)[O-])c2cccnc2c1O (centres undefined)	64.9% (active)
N#CC1=C(N)Oc2c(O)cc3ccccc3c2C1c1ccsc1 (centres undefined)	30.3%
Cc1ccc(NCC(=O)N/N=C/c2cccc(Oc3ccccc3)c2)cc1	10.5%
N#C/C(=C/c1ccc(N2CCOCC2)o1)c1ccc(Br)cc1	50.4% (active)
COc1ccc(-n2c3nc4ccccc4nc3c3c(=N)oc(C)nc32)cc1	55.9% (active)
COc1cccc(OC)c1C(=O)Nc1ccc(NC(=O)c2ccco2)cc1	3.3%
COC(=O)c1ccncc1N	8.9%
O=C(N/N=C/c1c[nH]c2ccccc12)c1cc(-c2ccccc2)n[nH]1	-2.4%
O=S(=O)(Cc1ccc(Cl)cc1)NCC1CCCO1 (centres undefined)	14.9%
COCc1cc(C)nc2sc(C(=O)NCCO)c(-n3cccc3)c12	-8.1%
COC(=O)CC1C(=O)NCCN1Cc1cn(-c2ccc(C)cc2)nc1-c1cccc(C)c1 (centres undefined)	52.9% (active)
O=C(Cn1nnc(-c2ccccc2F)n1)Nc1cccc2ncccc12	-0.5%
N#CC1=C2SCN(Cc3ccccc3)CN2C(=O)CC1c1ccc2c(c1)OCO2 (centres undefined)	47.4%
Clc1ccc(-c2cn3cc(Br)ccc3n2)cc1Cl	-15.2%
CCCC(=O)N1c2ccccc2C(=C2SC(C(=O)OC)=C(C(=O)OC)S2)C(=S)C1(C)C	32.9%
COc1cc(OCC(N)=O)cc(OC)c1OC	7.1%
Cc1nn(CCc2nn[nH]n2)c2nc(-c3ccc(Br)cc3)cc(C(F)(F)F)c12	4.9%
